Source: PubChem BioAssay (National Center for Advancing Translational Sciences (NCATS))
Most compounds without a hit are left out; they make up all but 6.9% or so of the library.
MCF10A rereplic = A quantitative high throughput screen for small molecules that induce DNA re-replication in MCF 10a normal breast cells | MCF 10A DNA re-replication, Hoechst nuclear intensity, 48 h | Potency, µM (doses to about 46.1 µM), most hits filed as activators | hit rate 2.9% among 350,000 | AID 624296, 2012; note: nearly all actives have a fitted effect of over 50% in size
SW480 rerep = A quantitative high throughput screen for small molecules that induce DNA re-replication in SW480 colon adenocarcinoma cells; AID 624297, 2012; Potency, µM (top dose mostly 46.1 µM), most hits filed as activators; hit rate 1.8% among 340,000; SW480 DNA re-replication, Hoechst DNA content imaging, 48 h; note: nearly all actives have a fitted effect of over 55% in size
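DNA re-replication was detected as more nuclei of elevated Hoechst intensity after 48 hr exposure to compound (23 nL pinned per well of 250 cells).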
Vif-APOBEC3G blk = qHTS for Inhibitors of Vif-A3G Interactions: qHTS; hit rate 0.076% among 410,000; HeLa A3G-eYFP + Vif (tagged APOBEC3G with the HIV-1 protein that degrades it), YFP fluorescence, overnight; Potency, µM (highest dose often 46.1 µM), hits mostly inhibitors; DNA dC->dU-editing enzyme APOBEC-3G (Homo sapiens), Q9HC16; note: nearly all actives have a fitted effect of over 60% in size
Target sequence (Q9HC16 whole entry, looked up): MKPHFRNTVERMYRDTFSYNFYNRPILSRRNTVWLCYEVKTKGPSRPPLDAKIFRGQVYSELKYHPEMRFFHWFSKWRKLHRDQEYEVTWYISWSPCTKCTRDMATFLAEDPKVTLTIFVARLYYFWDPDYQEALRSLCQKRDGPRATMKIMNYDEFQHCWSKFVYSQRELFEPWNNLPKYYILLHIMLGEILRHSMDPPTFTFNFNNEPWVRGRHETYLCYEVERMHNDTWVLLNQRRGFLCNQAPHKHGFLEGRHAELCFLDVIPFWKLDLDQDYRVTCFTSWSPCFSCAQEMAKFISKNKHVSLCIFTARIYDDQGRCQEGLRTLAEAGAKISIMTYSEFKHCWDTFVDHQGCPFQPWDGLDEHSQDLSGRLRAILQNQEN
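HeLa cells stably expressing Vif and C-terminally eYFP-tagged A3G, seeded overnight at 37 deg C, then exposed to compound by pintool overnight at 37 deg C. Rise in yellow fluorescence (Ex 488/Em 500-530, Acumen) marks blocked Vif-driven A3G degradation.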
IL1B secr inh = qHTS for Inhibitors of Inflammasome Signaling: IL-1-beta AlphaLISA Primary Screen; THP-1 LPS/ATP IL-1B secretion, AlphaLISA, 16 h; stronger effect = lower value; activity change, % at 57.5 µM; hit rate 4.7% among 360,000; in the data active = activity change below about -50%; inconclusive = mostly about -30% to -49%
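Secreted IL-1B measured by AlphaLISA bead assay after 16 h compound exposure of THP-1 cells; compounds (final up to 57.5 uM) added 1 h before LPS (250 ng/mL) and ATP (1.25 mM) stimulation; lower signal means less secretion.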
Giardia kill = Small Molecules that selectively kill Giardia lamblia: qHTS; Giardia lamblia trophozoite viability; activity change, % at 7.66 µM, hits read low; hit rate 0.15% among 340,000; in the data active = activity change below about -80%; inconclusive = between about -30% and that limit;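 note: parasites exposed to compound for two days anaerobically before the ATP read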
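Media and compound were dispensed first, then trophozoites at 100 cells/well; plates sat 48 hrs at 37 deg C without oxygen before ATP luminescence reagent was added and read after 15-30 min at room temperature.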
Vif-APOBEC3F blk = qHTS for Inhibitors of Vif-A3F Interactions: qHTS | Potency, µM (series often up to 46.1 µM) | HeLa A3F-eYFP + Vif (tagged APOBEC3F with the HIV-1 protein that degrades it), YFP fluorescence increase | hit rate 0.2% among 390,000; note: nearly all actives have a fitted effect of over 65% in size
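HeLa cells stably expressing A3F-eYFP plus Vif, plated and incubated overnight at 37 deg C, then exposed to compounds overnight at 37 deg C. Blocked degradation read as raised yellow fluorescence (Ex 488/Em 500-530).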
A number is an active result; n = inactive; u = inconclusive; x = no result shown; ! = not confirmed by another sample; [ ] = remark or other dose. Unless noted, calls come from the whole dose curve; as a rule, active = well fitted curve in the direction sought with a large enough effect; inconclusive = small, poorly fitted or top-dose-only effect, or another doubt; inactive = no such curve, though single readings can be large; an effect the other way counts as inactive or inconclusive.

SMILES	MCF10A rereplic	SW480 rerep	Vif-APOBEC3G blk	IL1B secr inh	Giardia kill	Vif-APOBEC3F blk
COc1ccc2cc(CCC(C)=O)ccc2c1	u	n	n	n	n	n
CCc1c2c(nc3ccc4c(c13)OCCO4)-c1nc3ccccc3c(=O)n1C2	x	x	n	x	n	x
O=C(Nc1ccc(Cn2cccn2)cc1)c1ccc(COc2ccccc2Br)cc1	u	u	n	-60.1	n	n
COc1ccc(OC)c(CNC(=O)C2CCCCN2S(=O)(=O)c2ccc(F)cc2)c1 (stereo not given)	x	x	n	x	x	n
Cc1cc(NC(=O)CCS(=O)(=O)c2nc(-c3ccccc3)cc(C(F)(F)F)n2)no1	5.2µM	u	u	-121	n	n
C=CCN1C(=O)C(CC(C)C)NC1=S (stereo not given)	n	n	x	x	x	x
CCN(CC)CCn1c(NCc2nc3ccccc3n2Cc2ccccc2)nc2ccccc21	23µM	u	n	-59	n	n
O=C(NNC(=O)c1ccc(Br)cc1)c1ccncc1	n	n	n	n	n	u
COc1ccccc1CN(Cc1c(Cl)cccc1Cl)S(=O)(=O)c1ccc(Br)cc1	x	x	n	x	x	n
Oc1ccc(Br)cc1-c1cc(-c2ccccc2Cl)[nH]n1	n	5.17µM	n	n	n	n
C#C[C@]1(O)CC[C@@H]2[C@H]3CCC4=CC(=O)CC[C@H]4[C@H]3C(=C)C[C@@]21CC	n	n	x	x	x	x
O=C(N/N=C/c1ccc(N2CCOCC2)o1)c1ccccc1[N+](=O)[O-]	u	n	n	n	n	n
CCOC(=O)C1(Cc2cccc(Cl)c2)CCCN(C(=O)CCOC)C1 (stereo not given)	u	n	n	n	n	n
O=C1/C(=C\c2ccco2)CCC/C1=C\c1ccco1	21µM	u	n	-64	n	u
O=NCc1ccc([N+](=O)[O-])o1	n	n	x	x	x	x
COc1ccc(-c2oc(NC(=O)CSc3nncn3C)c(C#N)c2-c2ccc(OC)cc2)cc1	13µM	n	u	n	n	x
CCCN(CCC)CCN1C(=O)C2C(C(=O)Nc3cccc(SC)c3)C3C=CC2(O3)C1C(=O)NC1CCCCC1 (stereo not given)	n	u	n	-56.3	n	n
Clc1cc(Br)ccc1OCCOCCN1CCOCC1	n	n	n	n	n	n
O=C(Nc1cc(C(F)(F)F)ccc1Cl)C(Sc1n[nH]c(=O)[nH]c1=O)c1ccccc1 (stereo not given)	u	n	n	u	n	n
CSc1nc(-c2ccc(N(C)C)cc2)c(C#N)c(=O)n1C	11.6µM	7.31µM	u	n	n	u
CN(C)c1ccc(/C=N/NC(=O)c2ccc3c(c2)OCCO3)cc1	n	n	n	n	n	n
CC(C)(C)c1cc(OC(=O)c2ccccc2F)ccc1O	n[9.22 µM]	n	n	-69	n	n
CCn1c2ccccc2c2cc(N)ccc21	u	n	n	n	n	n
COc1ccc(-n2c(C(C)n3nc(C)c([N+](=O)[O-])c3C)n[nH]c2=S)cc1 (stereo not given)	n	n	n	n	n	n
CCC1(OC(=O)CN(C)C)C(=O)OCc2c1cc1n(c2=O)Cc2cc3c(N)cccc3nc2-1 (stereo not given)	n	u	n	-97.1	n	n
SMILES	MCF10A rereplic	SW480 rerep	Vif-APOBEC3G blk	IL1B secr inh	Giardia kill	Vif-APOBEC3F blk
COc1ccc2nc(/C(C#N)=C\c3ccc(C(=O)O)cc3)[nH]c2c1	n	18µM	n	n	n	n
COc1ccc2c(c1)CCc1sc(NC(=O)c3ccc(C)cc3)nc1-2	n	n	n	-55.3	n	x
CC(NC1=CC(=O)c2cccnc2C1=O)C(O)c1ccccc1 (stereo not given)	3.66µM	11.6µM	10µM	-99.8	n	u
CCCCc1c(-c2cccc(F)c2)ncn1CCc1ccccc1OC	x	x	x	-74.2	x	x
O=S(=O)(Nc1ccc(F)cc1Cl)c1ccc(-c2cnc(C3CC3)o2)cc1	1µM	u	u	n	n	n
CCOC(=O)C(=O)NNc1cccc(C)c1C	8.2µM	n	n	n	n	n
Cc1ccc(S(=O)(=O)c2nc(S(C)(=O)=O)sc2N2CCC(C(N)=O)CC2)cc1	n	n	n	n	n	n
Cc1nc2cc(NC(=O)c3ccc(Cl)cc3)ccc2n1C	n	u	n	n	n	n
CCN1CCN(Cc2ccc(NC(=O)c3cc(NC(=O)c4cc5cccc(OC)c5o4)cc(OC)c3)cc2C(F)(F)F)CC1	n	n	u	-107!	n	u
COc1ccc(C)cc1S(=O)(=O)N1CCCC(C(=O)NCc2ccccn2)C1 (stereo not given)	n	n	n	n	n	n
CCCCCCCOc1ccc(C2CC(=O)N(C)C2=O)cc1 (stereo not given)	u	n	n	-75.6	n	n
Oc1ccc(Nc2nc(N3CCCC3)c3ccccc3n2)cc1	u	u	n	-99	n	n
COc1ccc(C(CNC(=O)Cc2ccc(-c3ccccc3)cc2)N(C)C)cc1 (stereo not given)	u	18.4µM	n	n	n	n
COc1ccccc1N1CCN(C(=O)c2ccc3[nH]c4c(c3c2)CC(C)CC4)CC1 (stereo not given)	u	n	n	-94	n	n
COc1ccc(C2CC(c3cccc(Br)c3)=NN2c2ccc(S(N)(=O)=O)cc2)cc1 (stereo not given)	u	u	n	n	n	n
Cc1cccc(N2C(S)=C(C#N)C(=O)NC2c2ccco2)c1 (stereo not given)	u	n	n	n	n	u
Cc1ccc(C#N)c(SCc2cc3c(cc2Cl)OCO3)n1	n	n	n	n	u	n
CC(=O)C1=C(c2cccc([N+](=O)[O-])c2)N(C(C)=O)n2c(C)nnc2S1	23µM	u	n	-98	n	n
CC(=O)/C(=C/c1ccc(N(C)C)cc1)C(=O)c1ccccc1	n	n	n	n	n	n
O=C(NCc1ccco1)c1cnn2c(C(F)F)cc(-c3ccccc3)nc12	8.2µM	n	n	n	n	u
CCN1CCN(C(=O)Cn2ncc3c4ccccc4n(Cc4c(C)cc(C)cc4C)c3c2=O)CC1	x	x	n	x	x	n
